Several values for one entry are separate records, joined by “and”; a condition that tells them apart may be missing. Identical values can stand only once. Results filed as inconclusive are left out. A call without a number means that no potency is given here. Some structures have more than one record in an assay (separate samples or runs), and their calls can disagree. Activity calls are given as the source filed them. Unless noted, calls come from the whole dose curve; as a rule, active = well fitted curve in the direction sought with a large enough effect in the repeat runs; inconclusive = weak or mixed curves; inactive = no such curve, though single readings can be large; an effect the other way counts as inactive or inconclusive.
Assays:
[1] = qHTS assay to identify aromatase inhibitors - cell viability counter screen (AID 743084);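 note: cells stimulated with testosterone during compound exposure; nearly all actives have a fitted effect of over 55% in size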
[2] = biological target: Aryl hydrocarbon receptor (Homo sapiens) (UniProt P35869); assay: qHTS assay to identify small molecule that activate the aryl hydrocarbon receptor (AhR) signaling pathway (AID 743085);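 note: HG2L7.5c1 human HepG2 liver cells with stably integrated DRE-driven firefly reporter; series mostly up to about 70 µM; nearly all actives have a fitted effect of over 15% in size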
Outline: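 AhR agonist activity is inferred from enhanced light output of a DRE-controlled firefly luciferase reporter in HepG2 cells, measured with ONE-Glo following 24 h treatment at 37C.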

[3] = qHTS assay to identify small molecule that activate the aryl hydrocarbon receptor (AhR) signaling pathway - cell viability counter screen (AID 743086); note: nearly all actives have a fitted effect of over 45% in size; note: potency is the fitted concentration of half-maximal effect
Outline: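 Cytotoxicity counter screen: CellTiter-Fluor signal (30 min, 37 C) in 4000 HepG2 cells/well carrying the DRE-luciferase reporter, following 24 h compound exposure at 37 C.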

[4] = qHTS assay to identify small molecule antagonists of the peroxisome proliferator-activated receptor gamma (PPARg) signaling pathway - cell viability counter screen (AID 743194); note: nearly all actives have a fitted effect of over 55% in size
Outline: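 Viability was measured as CellTiter-Glo luminescence in GeneBLAzer PPARg UAS-bla HEK293H cells. These cells had been exposed 17 h at 37 C to compounds together with rosiglitazone at 50 nM final, with the beta-lactamase readout taken in the same wells.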

[5] = qHTS assay for small molecule agonists of the antioxidant response element (ARE) signaling pathway (AID 743202; active = well fitted activation curve with a large enough effect in the signal ratio in the repeat runs, not every such curve was filed as active; the % refers to the signal ratio; note: potency is the fitted concentration of half-maximal effect)
Outline: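 Beta-lactamase reporter activity, read as fluorescence intensity, reflects ARE/Nrf2 pathway induction in HepG2 cells after 16 h compound exposure at 37 C; substrate loading was 2 h at room temperature.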

[6] = qHTS assay for small molecule agonists of the antioxidant response element (ARE) signaling pathway - cell viability counter screen (AID 743203; calls by dose curve; note: nearly all actives have a fitted effect of over 55% in size)
Outline: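 Luminescence read-out (CellTiter-Glo, 30 min at room temperature) measured cell viability in the same wells as the ARE beta-lactamase reporter. HepG2 ARE-bla cells were treated with compounds for 16 hrs at 37C/5% CO2.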

[7] = qHTS assay for small molecule activators of the heat shock response signaling pathway - cell viability counter screen (AID 743209); note: nearly all actives have a fitted effect of over 50% in size
Outline: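 HSE-bla HeLa; 1500 cells/well; overnight 37 C, 5% CO2; compound 5 h 37 C; LiveBLAzer B/G substrate 2.5 h RT; CellTiter-Glo 30 min RT; luminescence.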

[8] = qHTS assay to identify small molecule agonists of the peroxisome proliferator-activated receptor delta (PPARd) signaling pathway - cell viability counter screen (AID 743211); note: nearly all actives have a fitted effect of over 55% in size
Outline: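 qHTS cell viability: PPARd-bla HEK293H; 17 h cpd, 37C; CellTiter-Glo, luminescence at 30 min RT.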

[9] = biological target: Peroxisome proliferator-activated receptor delta (Homo sapiens) (UniProt Q03181); assay: qHTS assay to identify small molecule agonists of the peroxisome proliferator-activated receptor delta (PPARd) signaling pathway (AID 743212; calls by dose curve)
Outline: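 Steps: seed PPARd-bla HEK293H cells; incubate 5 h, 37 C, 5% CO2; add compounds in DMSO; incubate, 37 C; add LiveBLAzer B/G FRET substrate; hold 2 h at room temperature; measure fluorescence.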

[10] = qHTS assay to identify small molecule antagonists of the peroxisome proliferator-activated receptor delta (PPARd) signaling pathway - cell viability counter screen (AID 743213); note: nearly all actives have a fitted effect of over 50% in size; note: potency is the fitted concentration of half-maximal effect
Outline: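 PPARd-bla HEK293H cells (3000/well) got compound plus 300 nM L165041 agonist for 17 h at 37 C. Viability in the same wells came from CellTiter-Glo luminescence after 30 min at room temperature.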

[11] = biological target: Peroxisome proliferator-activated receptor delta (Homo sapiens) (UniProt Q03181); assay: qHTS assay to identify small molecule antagonists of the peroxisome proliferator-activated receptor delta (PPARd) signaling pathway (AID 743215; active = well fitted inhibition curve with a large enough effect in the signal ratio in the repeat runs, not every such curve was filed as active; the % refers to the signal ratio;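 note: cells stimulated with agonist L165041 at 300 nM final during compound exposure; series mostly up to about 62 µM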)
Outline: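 HEK293H GeneBLAzer PPARd UAS-bla reporter cells; cpd + L165041 300 nM final, 17 h 37 C; LiveBLAzer B/G FRET substrate 2 h RT; fluorescence intensity read-out. Antagonist mode.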

[12] = qHTS assay to identify small molecule agonists of the farnesoid-X-receptor (FXR) signaling pathway - cell viability counter screen (AID 743218); note: nearly all actives have a fitted effect of over 45% in size
Outline: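 Luminescence from CellTiter-Glo, read after 30 min at RT, reports viability of GeneBLAzer FXR-UAS-bla HEK 293T cells treated 16 h with compounds in the wells used for the beta-lactamase reporter.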

[13] = qHTS assay to identify small molecule antagonists of the farnesoid-X-receptor (FXR) signaling pathway - cell viability counter screen (AID 743221; active = well fitted cell-killing curve with a large enough effect in the repeat runs, not every such curve was filed as active; note: nearly all actives have a fitted effect of over 50% in size)
Outline: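 After a 5 h settling period, FXR-bla HEK 293T cells receive compound and chenodeoxycholic acid (50 uM final) and incubate 16 h at 37 C; CellTiter-Glo luminescence, read after 30 min at room temperature, reports cell viability.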

[14] = biological target: Vitamin D3 receptor (Homo sapiens) (UniProt P11473); assay: qHTS assay to identify small molecule agonists of the vitamin D receptor (VDR) signaling pathway (AID 743222; calls by dose curve)
Outline: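 Beta-lactamase reporter readout (LiveBLAzer B/G FRET, 2 h RT) in VDR-bla cells after 16 h compound treatment at 37C, 5% CO2; cells pre-incubated 4 h before pin transfer of DMSO solutions.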

[15] = biological target: Vitamin D3 receptor (Homo sapiens) (UniProt P11473); assay: qHTS assay to identify small molecule antagonists of the vitamin D receptor (VDR) signaling pathway (AID 743223; active = well fitted inhibition curve with a large enough effect in the signal ratio in the repeat runs, not every such curve was filed as active; the % refers to the signal ratio)
Outline: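 Reporter line VDR-bla; stimulus 1alpha,25-(OH)2 vitamin D3, 3 nM final; compound co-addition, 16 h 37C/5% CO2; LiveBLAzer B/G substrate 2 h RT; fluorescence intensity.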

[16] = biological target: Peroxisome proliferator-activated receptor gamma (Homo sapiens) (UniProt P37231); assay: qHTS assay to identify small molecule agonists of the peroxisome proliferator-activated receptor gamma (PPARg) signaling pathway (AID 743094; active = well fitted activation curve with a large enough effect in the signal ratio in the repeat runs, not every such curve was filed as active; the % refers to the signal ratio)
Outline: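 HEK293H PPARg-bla cells, 5 h settle at 37C/5% CO2; compound (DMSO) 17 h, 37C; B/G FRET substrate 1 h RT; fluorescence intensity read-out. qHTS format.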

[17] = biological target: Peroxisome proliferator-activated receptor gamma (Homo sapiens) (UniProt P37231); assay: qHTS assay to identify small molecule antagonists of the peroxisome proliferator-activated receptor gamma (PPARg) signaling pathway (AID 743191; calls by dose curve; note: series mostly up to about 63 µM; nearly all actives have a fitted effect of over 30% in size)
Outline: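 Beta-lactamase reporter under UAS control in HEK293H PPARg-bla cells; compound treatment 17 h at 37C. Read-out: fluorescence intensity after 1 h room-temperature incubation with LiveBLAzer B/G FRET substrate.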

[18] = qHTS assay for small molecule activators of the heat shock response signaling pathway (AID 743210; active = well fitted activation curve with a large enough effect in the signal ratio in the repeat runs, with a control signal flat, not every such curve was filed as active; the % refers to the signal ratio;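 note: HeLa cells with beta-lactamase reporter driven by heat shock elements; series mostly up to about 63 µM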)
Outline: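 Fluorescence from a cleaved B/G FRET substrate (2.5 h, room temp) reports HSE-driven beta-lactamase in HeLa cells treated 5 h at 37 C with DMSO-dissolved compounds.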

[19] = biological target: Bile acid receptor (Homo sapiens) (UniProt Q96RI1); assay: qHTS assay to identify small molecule antagonists of the farnesoid-X-receptor (FXR) signaling pathway (AID 743217; active = well fitted inhibition curve with a large enough effect in the signal ratio in the repeat runs, not every such curve was filed as active; the % refers to the signal ratio)
Outline: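 Read-out: beta-lactamase FRET fluorescence (LiveBLAzer B/G substrate, 2 h, room temperature) in GeneBLAzer FXR-UAS-bla HEK 293T cells. Compounds were co-dosed with 50 uM chenodeoxycholic acid (final) and incubated 16 h at 37 °C.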

[20] = biological target: Bile acid receptor (Homo sapiens) (UniProt Q96RI1); assay: qHTS assay to identify small molecule agonists of the farnesoid-X-receptor (FXR) signaling pathway (AID 743220; active = well fitted activation curve with a large enough effect in the signal ratio in the repeat runs, not every such curve was filed as active; the % refers to the signal ratio)
Outline: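 FXR-UAS-bla HEK 293T cells carrying a UAS-driven beta-lactamase reporter were plated for 5 h at 37C/5% CO2, then exposed to DMSO-dissolved Tox21 10K compounds for 16 h at 37C. A LiveBLAzer B/G FRET substrate was loaded for 2 h at room temperature before fluorescence reading.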

Chain of Peroxisome proliferator-activated receptor delta (Homo sapiens) (Q03181 whole entry, looked up): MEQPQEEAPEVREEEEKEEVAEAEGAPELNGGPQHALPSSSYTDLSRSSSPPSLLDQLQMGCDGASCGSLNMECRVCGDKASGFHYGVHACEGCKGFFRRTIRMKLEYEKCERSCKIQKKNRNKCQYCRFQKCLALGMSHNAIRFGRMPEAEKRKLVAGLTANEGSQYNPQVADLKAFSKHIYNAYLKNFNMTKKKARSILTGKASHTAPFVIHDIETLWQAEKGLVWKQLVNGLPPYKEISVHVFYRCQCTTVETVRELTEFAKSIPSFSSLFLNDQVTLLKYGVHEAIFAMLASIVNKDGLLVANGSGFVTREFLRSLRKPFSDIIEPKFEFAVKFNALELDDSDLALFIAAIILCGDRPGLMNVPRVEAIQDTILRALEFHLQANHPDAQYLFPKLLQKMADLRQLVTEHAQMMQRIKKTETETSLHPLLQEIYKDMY
Chain of Vitamin D3 receptor (Homo sapiens) (P11473 whole entry, looked up): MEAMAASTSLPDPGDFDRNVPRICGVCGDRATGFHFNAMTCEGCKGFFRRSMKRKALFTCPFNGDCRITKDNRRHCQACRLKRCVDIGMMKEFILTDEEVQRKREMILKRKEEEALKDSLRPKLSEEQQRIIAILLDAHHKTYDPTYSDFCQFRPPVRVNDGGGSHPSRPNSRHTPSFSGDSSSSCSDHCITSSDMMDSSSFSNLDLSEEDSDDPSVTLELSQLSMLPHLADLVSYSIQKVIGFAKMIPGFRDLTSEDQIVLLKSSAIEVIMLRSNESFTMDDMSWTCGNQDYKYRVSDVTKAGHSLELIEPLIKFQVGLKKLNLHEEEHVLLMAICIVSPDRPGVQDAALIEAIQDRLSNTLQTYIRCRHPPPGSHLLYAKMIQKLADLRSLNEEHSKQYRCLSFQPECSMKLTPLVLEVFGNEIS
Chain of Peroxisome proliferator-activated receptor gamma (Homo sapiens) (P37231 whole entry, looked up): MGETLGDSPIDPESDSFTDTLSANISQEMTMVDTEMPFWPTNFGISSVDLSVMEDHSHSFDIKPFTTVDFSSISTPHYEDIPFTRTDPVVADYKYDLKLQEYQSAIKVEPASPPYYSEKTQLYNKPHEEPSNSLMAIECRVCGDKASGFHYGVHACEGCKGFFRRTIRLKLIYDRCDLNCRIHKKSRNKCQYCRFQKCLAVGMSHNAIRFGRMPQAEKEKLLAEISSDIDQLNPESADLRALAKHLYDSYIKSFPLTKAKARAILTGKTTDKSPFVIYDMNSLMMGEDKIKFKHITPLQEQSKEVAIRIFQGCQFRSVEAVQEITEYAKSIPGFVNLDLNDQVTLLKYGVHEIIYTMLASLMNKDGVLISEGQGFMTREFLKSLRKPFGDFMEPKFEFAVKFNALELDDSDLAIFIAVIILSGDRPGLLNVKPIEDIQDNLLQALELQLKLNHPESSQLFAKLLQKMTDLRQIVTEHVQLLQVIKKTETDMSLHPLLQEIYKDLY
Chain of Aryl hydrocarbon receptor (Homo sapiens) (P35869 whole entry, looked up): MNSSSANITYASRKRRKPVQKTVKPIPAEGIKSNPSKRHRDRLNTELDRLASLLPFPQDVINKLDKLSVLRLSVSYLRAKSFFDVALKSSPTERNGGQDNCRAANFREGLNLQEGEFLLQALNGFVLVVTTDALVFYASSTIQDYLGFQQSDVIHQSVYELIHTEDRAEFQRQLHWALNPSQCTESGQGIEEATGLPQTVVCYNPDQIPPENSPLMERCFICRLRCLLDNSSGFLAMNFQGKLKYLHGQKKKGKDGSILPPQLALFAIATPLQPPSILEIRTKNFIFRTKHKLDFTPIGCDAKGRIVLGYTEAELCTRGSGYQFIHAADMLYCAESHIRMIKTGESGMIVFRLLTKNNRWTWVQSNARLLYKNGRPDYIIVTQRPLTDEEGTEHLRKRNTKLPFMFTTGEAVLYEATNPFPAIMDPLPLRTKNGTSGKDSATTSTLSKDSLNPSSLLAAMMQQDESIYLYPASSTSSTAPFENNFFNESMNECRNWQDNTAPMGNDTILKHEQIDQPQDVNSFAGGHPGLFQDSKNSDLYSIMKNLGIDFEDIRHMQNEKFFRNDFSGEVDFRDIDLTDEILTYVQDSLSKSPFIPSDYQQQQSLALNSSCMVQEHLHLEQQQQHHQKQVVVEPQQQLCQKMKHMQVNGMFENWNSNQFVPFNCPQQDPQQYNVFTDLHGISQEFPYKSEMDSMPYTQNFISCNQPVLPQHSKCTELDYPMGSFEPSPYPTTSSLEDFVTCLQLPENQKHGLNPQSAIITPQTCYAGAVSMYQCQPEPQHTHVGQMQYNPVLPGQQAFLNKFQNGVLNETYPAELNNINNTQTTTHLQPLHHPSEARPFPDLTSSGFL
Chain of Bile acid receptor (Homo sapiens) (Q96RI1 whole entry, looked up): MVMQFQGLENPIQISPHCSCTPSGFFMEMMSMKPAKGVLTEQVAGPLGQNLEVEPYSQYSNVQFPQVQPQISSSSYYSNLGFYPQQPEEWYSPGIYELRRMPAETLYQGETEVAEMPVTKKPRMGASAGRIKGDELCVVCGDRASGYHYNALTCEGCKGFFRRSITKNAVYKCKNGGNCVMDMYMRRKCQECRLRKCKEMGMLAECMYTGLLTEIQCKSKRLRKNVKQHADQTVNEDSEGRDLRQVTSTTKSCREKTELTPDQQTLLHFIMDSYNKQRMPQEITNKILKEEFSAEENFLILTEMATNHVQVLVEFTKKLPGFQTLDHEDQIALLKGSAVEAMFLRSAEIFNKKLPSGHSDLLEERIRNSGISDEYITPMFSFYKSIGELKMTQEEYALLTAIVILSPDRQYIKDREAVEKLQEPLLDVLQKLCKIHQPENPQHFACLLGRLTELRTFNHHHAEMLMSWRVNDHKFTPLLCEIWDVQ

SMILES | Potency [1] | Potency [2] | Potency [3] | Potency [4] | Potency [5] | Potency [6] | Potency [7] | Potency [8] | outcome [9] | Potency [10] | outcome [11] | Potency [12] | Potency [13] | outcome [14] | outcome [15] | outcome [16] | Potency [17] | outcome [18] | Potency [19] | outcome [20]
OCCNCCO | inactive | inactive | inactive | inactive | inactive | inactive | inactive | inactive | inactive | inactive | inactive | inactive | inactive | inactive | inactive | – | – | – | – | –
COCCOCCOCCO | inactive | inactive | inactive | inactive | inactive | inactive | inactive | inactive | inactive | inactive | – | inactive | – | inactive | inactive | – | – | – | – | –
CC(=O)Oc1ccc(C(c2ccc(OC(C)=O)cc2)c2ccccn2)cc1 | inactive | inactive | – | inactive | inactive | inactive | inactive | inactive | inactive | inactive | inactive | inactive | – | – | inactive | inactive | inactive | inactive | – | –
CC(C)(C)c1cccc(C(C)(C)C)c1O | inactive | inactive | – | inactive | inactive | inactive | inactive | inactive | inactive | inactive | inactive | inactive | inactive | – | – | inactive | inactive | inactive | inactive | inactive
NCCN | inactive | inactive | inactive | inactive | inactive | inactive | inactive | inactive | inactive | – | inactive | – | inactive | – | – | – | – | – | – | –
CC(=O)[C@H]1CC[C@H]2[C@@H]3CC=C4C[C@@H](O)CC[C@]4(C)[C@H]3CC[C@]12C | inactive | inactive | – | inactive | 12.2 µM (active) | inactive | inactive | inactive | inactive | inactive | inactive | inactive | inactive | inactive | inactive | inactive | – | inactive | inactive | inactive
Nc1ccc2c(O)cc(S(=O)(=O)O)cc2c1 | inactive | inactive | 9.7 µM (active) | inactive | – | inactive | inactive | inactive | inactive | inactive | inactive | inactive | inactive | – | – | – | – | inactive | – | –
CN1CCOCC1 | inactive | inactive | inactive | – | inactive | inactive | inactive | inactive | – | inactive | – | inactive | inactive | inactive | inactive | – | – | – | – | –
CC/C=C\C/C=C\C/C=C\CCCCCCCC(=O)O | inactive | inactive | inactive | inactive | inactive and 34.4 µM (active) | inactive | inactive | inactive | inactive | inactive and 34.7 µM (active) | – | inactive | inactive | inactive | inactive | – | – | – | inactive | inactive

Source: PubChem BioAssay (Tox21)
